Compounds without any hit were thinned out: in the full panel of roughly 79,000, 15% have a hit. Cut-off read from the data, not from the text of the source: active = growth inhibition above about 70%; inactive = the rest.
Key:
[1] = NCI Yeast Anticancer Drug Screen. Data for the rad50 strain (AID 155);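 note: 0% = growth of vehicle-only cultures of the same strain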; conditions: S. cerevisiae rad50 strain growth inhibition; at 50.0 µM; hits give high values
Summary of the method: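 Yeast carrying a defined DNA repair defect were exposed to test compounds, and growth was compared with vehicle-treated controls to give percent inhibition.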

[2] = NCI Yeast Anticancer Drug Screen. Data for the mec2-1 strain (AID 157); conditions: S. cerevisiae mec2-1 strain, at 50.0 µM, hits give high values
Summary of the method: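 Mutant yeast (mec2-1) grown with compound; growth inhibition relative to vehicle control reported.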

[3] = NCI Yeast Anticancer Drug Screen. Data for the sgs1 mgt1 strain (AID 161);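 note: 0% = growth of cultures given vehicle only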; conditions: S. cerevisiae sgs1 mgt1 strain, at 50.0 µM, hits give high values
Summary of the method: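 Compounds are added to genetically altered yeast, and growth is compared with cultures given vehicle alone to give percent inhibition.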

[4] = NCI Yeast Anticancer Drug Screen. Data for the cln2 rad14 strain (AID 165);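 note: 0% = growth equal to vehicle treated cultures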; conditions: S. cerevisiae cln2 rad14 strain, at 50.0 µM, hits give high values
Summary of the method: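 Readout is yeast growth inhibition versus vehicle-treated controls, using a strain with cln2 and rad14 alterations exposed to compound.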

[5] = NCI Yeast Anticancer Drug Screen. Data for the bub3 strain (AID 167); conditions: S. cerevisiae bub3 mutant strain, at 50.0 µM, hits give high values
Summary of the method: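 Compounds were applied to a genetically altered yeast strain carrying a cell-cycle control defect. Growth inhibition was scored against vehicle-treated controls.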

[6] = NCI Yeast Anticancer Drug Screen. Data for the mlh1 rad18 strain (AID 175); conditions: S. cerevisiae mlh1 rad18 strain growth inhibition; at 50.0 µM; hits give high values
Summary of the method: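 Genetically defined yeast (DNA repair-deficient) exposed to compounds; growth inhibition determined relative to vehicle.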

Measured: growth inhibition

COc1ccc(N=NC(=S)NNc2ccc(OC)cc2Oc2ccccc2)c(Oc2ccccc2)c1
inactive: [1] 12.5% | [2] -0.4% | [3] 29.4% | [4] 11.8% | [5] -4.6% | [6] 3.35%

O=c1[nH]cc(CCOCc2ccccc2)c(=O)[nH]1
inactive: [1] -4.3% | [2] -8.15% | [3] 0.3% | [4] 34.2% | [5] -10.4% | [6] -17%

OC[C@@H]1C2CCC([C@@H]1CO)C2(Cc1ccccc1)Cc1ccccc1
inactive: [1] 5.9% | [2] 26.9% | [3] 9.45% | [4] -73% | [5] 4.95% | [6] -11.2%

COC(=O)c1ccccc1NC(=NC1CCCCCC1)NS(=O)(=O)c1ccc(C)cc1
inactive: [1] 30.4% | [2] 11.2% | [3] -13.8% | [4] -8.15% | [5] 0.3% | [6] -31.3%

CCO[Si](OCC)(OCC)c1ccccc1
inactive: [1] -28.7% | [2] -21.3% | [3] -10.7% | [4] -5.85% | [5] -14.5% | [6] -15.8%

CCOC(=O)c1cnc2cc3c(cc2c1Nc1cccc(C)c1C)OCO3
inactive: [1] -9.9% | [2] -7.35% | [3] -16.4% | [4] -13% | [5] 3.5% | [6] -6.6%

O=C[c-]1[c-][c-][c-][c-]1.[Fe+2].[c-]1[c-][c-][cH-][c-]1
inactive: [1] 44% | [2] 58.5% | [3] 57.8% | [4] 49% | [5] 51.6% | [6] 14%

O=C(NCCNCCO)N/N=C/c1ccc([N+](=O)[O-])cc1
inactive: [1] -8.75% | [2] -7.35% | [3] -1.4% | [4] 36.6% | [5] 0.3% | [6] -3.65%

O=C(CCCCCCCCC(=O)OCCCn1cc(C(=O)NC(=O)OCc2ccccc2)c(=O)[nH]c1=O)OCCCn1cc(C(=O)NC(=O)OCc2ccccc2)c(=O)[nH]c1=O
inactive: [1] -28.6% | [2] -41.7% | [3] -25.6% | [4] 1.7% | [5] -24.2% | [6] -36.8%

O=C1C2(CCCC13OC3c1ccccc1)OC2c1ccccc1 (centres undefined)
inactive: [1] -20.9% | [2] -11.1% | [3] -5.15% | [4] -14.4% | [5] 23.3% | [6] -3.6%

CSc1nc2c(nc(N)n2C2OC(CO)C(O)C(O)C2O)c(=O)[nH]1 (centres undefined)
inactive: [1] -13.7% | [2] 8.45% | [3] -1.85% | [4] -1.2% | [5] -6.2% | [6] -8.9%

O=[N+]([O-])c1ccc(/C([O-])=C(\C(=S)Nc2ccccc2Cl)[n+]2ccccc2)cc1
inactive: [1] -7.5% | [2] 0.1% | [3] -6.95% | [4] -14.4% | [5] 2.35% | [6] 11.2%

CCCCCCC1(/C=C\c2ccccc2Cl)OCCO1
inactive: [1] 37.6% | [2] 31.5% | [3] 37.5% | [4] -9.6% | [5] 16.9% | [6] 23.3%

CCOC(=O)C(CC(C)C)NC(=O)c1cnc2ccccc2c1 (centres undefined)
inactive: [1] 26.6% | [2] -0.7% | [3] 25.6% | [4] -13.8% | [5] 26.2% | [6] 21.9%

[N-]=[N+]=Nc1cc(=O)n(-c2ccccc2)c2ccccc12
inactive: [1] -17.2% | [2] -22.7% | [3] -24.6% | [4] -2.8% | [5] -3.75% | [6] -22.3%

CC(=O)OC1CC2C(C)(CCC3C2(C)CCC2(C)C4CC(C)(C)CCC4(C)CCC32C)C1C (centres undefined)
inactive: [1] -28.2% | [2] -18.3% | [3] -7.5% | [4] 2.75% | [5] -3.2% | [6] 3.2%

CC1(C)N=C(C(N)=O)c2ncn(CCO)c2N1
inactive: [1] -12.4% | [2] -34% | [3] -21.6% | [4] -10.7% | [5] -9.95% | [6] -23.4%

N#CC(C(=O)/C(=N\Nc1nc(=S)[nH]n1N)C(C#N)c1ccc(Cl)cc1)c1ccc(Cl)cc1 (centres undefined)
inactive: [1] -13.3% | [2] -10% | [3] -28.6% | [4] 4.45% | [5] -4.4% | [6] -4.95%

O=S(=O)(O)ON=C1c2ccccc2-c2ccccc21
inactive: [1] 0.6% | [2] -10.7% | [3] 10.4% | [4] 10.4% | [5] 6.55% | [6] -13.6%

C/C=C(/C)C(C#N)(CCC)C(=O)OCC (centres undefined)
inactive: [1] 5.9% | [2] -12.4% | [3] -8.7% | [4] 3% | [5] -9.85% | [6] 11.3%

C/C(=C1/N=C(c2cc([N+](=O)[O-])ccc2Cl)N(c2ccc(Br)cc2)C1=O)c1cc2ccccc2oc1=O
inactive: [1] 35.3% | [2] 17.7% | [3] 15.7% | [4] 14.1% | [5] 9.35% | [6] 19.8%

Cc1c(OC(C)C(=O)O)ccc2c(-c3ccccc3)cc(=O)oc12 (centres undefined)
inactive: [1] 2.95% | [2] 12.7% | [3] 23.9% | [4] 27.2% | [5] 5.9% | [6] 38.2%

NNc1cn[nH]c(=O)c1Cl
inactive: [1] -16.6% | [2] -28.2% | [3] -10.1% | [4] 4.4% | [5] -3.85% | [6] -26.4%

CC(C)OP(=O)(OC(C)C)C([CH2][Sn]([CH3])([CH3])[Cl])P(=O)(OC(C)C)OC(C)C
inactive: [1] 5.75% | [2] -0.8% | [3] 0.45% | [4] 0.25% | [5] -2.1% | [6] -1.45%

N#C/C(=C/n1c(=S)[nH]c2ccc([N+](=O)[O-])cc21)C(N)=O
inactive: [1] -53.3% | [2] -41% | [3] -50.4% | [4] 2.15% | [5] -24% | [6] -70.9%

COc1cc2c(cc1C/C=C/c1ccccc1)OCO2
inactive: [1] -11.4% | [2] -15.9% | [3] -0.9% | [4] -9.5% | [5] 17.1% | [6] -6.4%

NC(N)=N/N=C(\c1ccc(Cl)cc1)C1CC1
inactive: [1] 2.7% | [2] -5.05% | [3] -11.9% | [4] -13.2% | [5] -65.3% | [6] 10%

COC(=O)NN=C1C(C)(C)C(=NNC(=O)OC)C1(C)C
inactive: [1] 2.25% | [2] -15.5% | [3] -8.6% | [4] 27.1% | [5] -17.6% | [6] -5.4%

CCC(C)(O)Cc1ccccc1Cl (centres undefined)
inactive: [1] 30.1% | [2] 24.1% | [3] 21.9% | [4] 17.1% | [5] 7.2% | [6] 11.8%

CC(C)CCOC(=O)NC(Nc1ccc(F)cc1)(C(F)(F)F)C(F)(F)F
inactive: [1] -10.6% | [2] -15.9% | [3] -40.5% | [4] -13.3% | [5] -5.2% | [6] -25.9%

Cn1c(=O)c(N=Nc2c(=O)n(C)c(=O)n3c2[nH]c2ccccc23)c2[nH]c3ccccc3n2c1=O
inactive: [1] -2.1% | [2] 17.1% | [3] 7.4% | [4] -27.4% | [5] -10.7% | [6] 12.2%

CC(=O)OCCOC(C)=O
inactive: [1] 15.2% | [2] 4.35% | [3] -5.1% | [4] 19.9% | [5] 21.3% | [6] 1.45%

COc1cc(CCl)cc(OC)c1OC
inactive: [1] -13.7% | [2] -12% | [3] -7.7% | [4] -21.9% | [5] -7.65% | [6] -11.8%

CCNc1ncnc2c1cnn2C1CCCCC1
inactive: [1] 5.3% | [2] -7.15% | [3] -5.85% | [4] -35.9% | [5] 0.5% | [6] -2.5%

NCC1OCOC2C(C(=O)O)OCOC12 (centres undefined)
inactive: [1] 10.6% | [2] 2.6% | [3] 14.3% | [4] -16% | [5] 3.8% | [6] -3.7%

CN(C=O)C(C(=O)Nc1cccc2c(OC(=O)C(N(C)C=O)(N(C)C=O)N(C)C=O)c(N=Nc3ccc(S(=O)(=O)Nc4nccs4)cc3)cc(N=Nc3ccc(S(=O)(=O)Nc4nccs4)cc3)c12)(N(C)C=O)N(C)C=O (tested in a mixture with another compound)
inactive: [1] 60.1% | [2] 6.25% | [3] -6.25% | [4] -6.5% | [5] 16.9% | [6] 35.6%

CSc1cc2c(cc1N)C(=O)c1ccccc1-2
inactive: [1] 12.5% | [2] 2.45% | [3] 7.4% | [4] -24.1% | [5] -13.1% | [6] 12.9%

CC(C)CCOC(=O)C(O)C(O)C(=O)OCCC(C)C (centres undefined)
inactive: [1] 14.2% | [2] 12.5% | [3] -3.05% | [4] -39% | [5] -0.85% | [6] 13.2%

CC(C)(CO)NC(=O)c1ccccc1Br
inactive: [1] -31.9% | [2] -11.7% | [3] -8.6% | [4] 1.55% | [5] -13.9% | [6] 7.8%
